# Polio RdRp inh: poliovirus RNA polymerase inhibition. poliovirus polymerase elongation, fluorescence polarization; hits give low values. % elongation, % (compound at 16.7 µg/mL). 150,000 tested, 0.66% active; in the data active means % elongation below about 90%
# Target sequence (P03300 1749-2209 limits assumed): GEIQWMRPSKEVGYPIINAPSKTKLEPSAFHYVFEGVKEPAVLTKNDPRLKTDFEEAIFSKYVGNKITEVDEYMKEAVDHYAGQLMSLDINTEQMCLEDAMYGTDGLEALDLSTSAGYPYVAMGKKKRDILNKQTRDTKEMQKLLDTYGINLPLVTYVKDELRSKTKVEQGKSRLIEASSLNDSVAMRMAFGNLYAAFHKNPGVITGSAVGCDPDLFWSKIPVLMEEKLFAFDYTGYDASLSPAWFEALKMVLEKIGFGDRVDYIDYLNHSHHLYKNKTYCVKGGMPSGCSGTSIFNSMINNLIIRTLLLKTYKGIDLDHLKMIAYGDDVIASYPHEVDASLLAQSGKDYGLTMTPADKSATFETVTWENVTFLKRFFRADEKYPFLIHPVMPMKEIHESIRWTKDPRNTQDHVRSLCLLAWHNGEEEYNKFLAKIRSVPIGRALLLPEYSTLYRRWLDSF
# MenB inh: Mtb MenB enzyme inhibition | MenB enzyme assay, absorbance read-out | P9WNP5 | 100,000 tested, 0.43% active | inhibition, % (no concentration beside the values); in the data active means inhibition above about 21%, passing the limit was not always enough
# Mtb MbtI inh: blocks the Mycobacterium tuberculosis siderophore enzyme MbtI; P9WFX0; purified MbtI enzyme, fluorescence intensity read-out; inhibition, % (test concentration not listed); 100,000 tested, 0.89% active; AID 493033; in the data active means inhibition mostly above about 56%, no sharp cut-off; inactive means mostly below about 77%
# AID504770: E. coli YBA685 growth inhibition, screen for V. cholerae RctB inhibitors; z-score (concentration not given with the values); E. coli YBA685 rctB-dependent plasmid, OD600 growth, 3 h; hits give low values; AID 504770; 130,000 tested, 0.27% active; in the data active means z-score below about -2, passing the limit was not always enough
# Hits are given with their value; i = inactive; nt = not tested or not shown; + = active, no number; ! = a repeat was not active. In the library only some 1.4% were active in any assay of this set; here they are far more common.
SMILES,Polio RdRp inh,MenB inh,Mtb MbtI inh,AID504770
O=S(=O)(c1ccc(Cl)cc1)N(Cc1ccccn1)Cc1ccccn1,nt,nt,nt,i
Cc1cc(C)c(S(=O)(=O)N(C)c2ccccc2)c(C)c1,i,i,i,i
CCCOC(=O)c1c(NC(=O)C(C)Sc2nc(-c3ccccc3)cc(C(F)(F)F)n2)sc(C(=O)N(C)C)c1C (centres undefined),i,nt,nt,nt
N#CC1=C(SCc2ccccc2)SC(c2ccccc2O)NC1=O (centres undefined),i,i,i,-3.4
NCCN1CCCC1=O,i,28.2,i,i
OC1(CCC2(O)CCCC2)CCCC1,i,28.2,i,i
O=c1[nH]c(SCCN2CCOCC2)nc(O)c1-c1ccccc1,nt,nt,nt,i
CCOC(=O)c1cccc2ncccc12,i,i,96.0,i
COC(=O)c1c(NC(=O)CCCOc2ccc(C)cc2)sc2c1C(C(=O)OC)CC2 (centres undefined),71.0,nt,nt,nt
CC(=O)OCC(=O)Nc1ccccc1,3.0,i,i,i
O=C(Oc1ccc(O)cc1)C12CC3CC(CC(C3)C1)C2,i,i,97,i
CC(C)n1c(SCC(=O)Nc2ccccc2)nc2ccccc2c1=O,i,i,i,i
CCc1ccc(CN2CCC(N3CCCCC3)CC2)cc1,i,i,nt,i
O=c1[nH]c(=S)[nH]c(O)c1-c1ccccc1,i,i,85.3,i
C=CCNC(=S)C(=O)Nc1ccccc1,81,i,nt,i
CCc1ccc(NC(=O)CSc2nc(=O)n(Cc3ccco3)c3c2CCC3)cc1,i,nt,nt,nt
O=C(NC1CCCCC1)c1cc2c(=O)oc3ccccc3c2s1,nt,nt,nt,i
N#CCCn1cc(C(=O)N2CCCCC2)c(-c2ccccc2)n1,i,i,i,i
CC1CCN(C(=O)c2ccc(Br)cc2)CC1,i,36,i,i
N#Cc1ccc(CSc2nnc(-c3cccs3)n2CC2CCCO2)cc1 (centres undefined),i,i,i,-2.5
CC(=O)N(C(C)=O)S(=O)(=O)c1ccc(N=NN(C)C)cc1,i,i,nt,i
NS(=O)(=O)c1ccc(NS(=O)(=O)c2cccc(C(F)(F)F)c2)cc1,nt,nt,nt,i
CCN(CC)C(=S)C(=O)Nc1cc(C(F)(F)F)cc(C(F)(F)F)c1,86,i,nt,i
Cc1c(N=Cc2cc(Br)cc(Br)c2O)cccc1C(=O)O,88,i,i,i
CCNC(=S)Nc1c(C)n(C)n(-c2ccccc2)c1=O,i,i,nt,i
SMILES,Polio RdRp inh,MenB inh,Mtb MbtI inh,AID504770
Cn1c(=O)sn(-c2ccccc2)c1=O,i,i,100.0,-5.15
CC(C)c1ccc(CCN)cc1,nt,i,i,i
COc1ccc(-c2nn[nH]n2)cc1,i,38.5,i,i
CCCn1c(SCC(=O)c2ccc3c(c2)OCCO3)nnc1-c1ccco1,i,i,i,-3.8
O=C1NC(=Nc2ccccc2)CS1,i,i,i,i
O=S(=O)(c1cccc(Cl)c1Cl)N1CCOCC1,i,33,i,i
Cc1cc(N)c(O)cc1C,i,i,100,i
Cn1c(=O)c2c(nc(NCc3ccccc3)n2Cc2ccccc2Cl)n(C)c1=O,i,nt,nt,nt
CSC1=C(C#N)C2(CCCC2)C(C#N)C(=O)N1 (centres undefined),i,nt,i,i
Cc1ccc2nc(NCc3ccccc3)[nH]c2c1,i,i,i,-2.2
CC(=O)Nc1ccccc1OCCOc1ccccc1NC(C)=O,nt,nt,nt,i
COc1ccc(-c2cc(C(=O)Nc3ccn(Cc4ccc(C)cc4)n3)no2)cc1OC,i,nt,nt,nt
O=C(Nc1cccc(C2=NCCN2)c1)Nc1cccc(C2=NCCN2)c1,68,i,nt,i
COc1ccc(C(=O)NCC23C=CC(O2)C2C(=O)N(c4ccccc4C)C(=O)C23)cc1 (centres undefined),i,i,65.3,i
O=C(O)CCC(=O)Nc1ccc(O)c(C(=O)O)c1,87.0,i,i,i
O=C1C(SCCO)=C(SCCO)C(=O)c2ccccc21,i,i,91,nt
CCc1nn(CC(=O)NCc2ccc(C)cc2)c(=O)c2cc3occc3n12,72,nt,nt,nt
CC(C)CCn1c(=O)c2sccc2n2c(CCCC(=O)NCc3ccc(F)cc3)nnc12,i,nt,nt,nt
O=C(Oc1cccc(Cl)c1Cl)c1ccncc1,4.0,i,i,i
O=C(CSc1ncnc2[nH]ncc12)CSc1ncnc2[nH]ncc12,i,+,i,i
CN(C)Cc1n[nH]c(=S)o1,75,i,90,i
Cn1cc(C(=O)CSc2nnc(-c3ccoc3)c(-c3ccoc3)n2)c2ccccc21,i,i,i,i
COC(=O)C1=C(C)NC(=O)/C1=C\c1ccc(C)cc1,i,i,i,i
NC(=S)CC(=O)Nc1ccccc1,i,i,93,i
COCc1c(CSSCc2cnc(C)c(O)c2COC)cnc(C)c1O,86.0,38.2,i,i
SMILES,Polio RdRp inh,MenB inh,Mtb MbtI inh,AID504770
CCC(C(=O)N1CCN(c2cccc(C)c2C)CC1)n1nc(C)c2sc3ccccc3c2c1=O (centres undefined),i,nt,nt,nt
COC(=O)c1c(NC(=O)CCCOc2cccc(C)c2)sc2c1CCC2,i,nt,nt,nt
Cc1[nH]c(C(=O)N2CCCCC2)c(C)c1C(=O)NC1CCCCC1,nt,nt,i,i
CN1CCC(N(C)C(=O)c2ccc(NS(=O)(=O)c3cccs3)cc2)CC1,i,i,i,i
COc1ccc(CCN=C=S)cc1,77,i,96,i
CN1C2CCC1CC(NCCc1ccccc1)C2 (centres undefined),nt,nt,i,i
O=C(O)C(=O)/C=C(\O)c1ccccc1,nt,nt,nt,i
Fc1ccc(NC2=NCCN2)cc1,i,i,i,i
CCCN1CCC(N2CCN(CCO)CC2)CC1,i,i,i,i
Cc1ccc(N2CCN(C(=O)c3cnn(-c4ccc(C)c(C)c4)c3C3CCNCC3)CC2)c(C)c1,74.0,nt,nt,nt
Cc1nn(CCC#N)c2c1P(=S)(N1CCCCC1)OC(c1ccccc1)=N2 (centres undefined),90,i,i,i
NC1=NN=C(c2ccc3c(c2)OCCO3)CS1,i,i,i,i
O=S(=O)(NNc1nccc(-c2cccnc2)n1)c1cccc(C(F)(F)F)c1,i,i,55.1,i
CN(C)c1ccc(C=Nc2ccc3c(c2)ncn3C(C)(C)C)cc1,i,nt,i,i
O=C1C=CC(=O)N1c1cccc2ccccc12,i,nt,88.6,i
CCCCNS(=O)(=O)c1ccc2[nH]c(=S)[nH]c2c1,88,i,i,i
O=c1[nH][nH]c(=S)n1Cc1ccccc1,i,i,i,i
Cc1ccccc1N1CC(C(=O)Nc2ccc(Br)cc2)CC1=O (centres undefined),i,nt,nt,nt
COCc1c(CN)cnc(C)c1N,i,i,i,i
COc1ccc(CCNC(=O)c2ccc3c(c2)N(Cc2ccccc2)CCS3)cc1OC,i,nt,nt,nt
CCOC(=O)c1ccc(N)cc1,i,i,i,i
CCn1c(C2CC2)n[nH]c1=S,nt,i,87,i
COC(=O)Nc1sc(C)cc1C(=O)OC,i,i,i,i
COc1ccc(C(C(=O)NCc2ccccc2)N(Cc2ccco2)C(=O)c2cnccn2)cc1 (centres undefined),i,36.4,i,i
CC1(C)C=C(O)C(C2(O)C(=O)c3ccccc3C2=O)C(=O)C1 (centres undefined),19.0,i,nt,i
CS(=O)(=O)N(CCc1ccccc1)CC(=O)N1CCOCC1,i,34,i,i
